Assay outcomes (PubChem)
CASP6 VEID inh: human caspase-6 inhibitors, primary screen, biochemical, VEID-R110 fluorescence, single point, set 2; inhibition, % at 12.5 µM; P55212; AID 686996, 2013; actives 0.53% (n = 350,000); purified caspase-6, Z-VEID-R110 cleavage fluorescence;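 active = mean inhibition across replicates at least about 35%, with every replicate also reaching that limit, limit read from the data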;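 also: 0% = median of neutral control wells and 100% = no fluorescence left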
Target sequence (P55212 24-179 limits assumed): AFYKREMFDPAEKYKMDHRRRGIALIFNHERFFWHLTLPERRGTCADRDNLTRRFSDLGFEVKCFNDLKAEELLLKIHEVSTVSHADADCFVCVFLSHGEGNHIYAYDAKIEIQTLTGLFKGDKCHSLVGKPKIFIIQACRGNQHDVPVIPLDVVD
Target sequence (P55212 194-293 limits assumed): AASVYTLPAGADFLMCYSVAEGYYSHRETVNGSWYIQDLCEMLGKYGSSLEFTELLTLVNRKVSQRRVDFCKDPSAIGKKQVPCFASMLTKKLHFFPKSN
Env fusion inh: inhibitors of HIV-1 Env-driven cell-cell fusion, primary screen, HeLa-JRFL effector, CEM21 target cells, luciferase. actives 1.1% (n = 360,000). inhibition, % at 12.3 µM;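 active = mean replicate inhibition score of at least 50 and every replicate individually at or above 50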;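 also: 0% = plate neutral controls and 100% = maraviroc near 300 nM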
PglD inh: C. jejuni PglD acetyltransferase inhibitors, primary screen, biochemical, DTNB colorimetric, single point; UDP-N-acetylbacillosamine N-acetyltransferase PglD (Campylobacter jejuni); purified PglD enzyme, DTNB colorimetric CoA detection; inhibition, % at 12.5 µM; actives 0.098% (n = 360,000); AID 602405, 2012; in the data active = inhibition above about 16%, passing the limit was not always enough
NSD2 inh: NSD2 histone methyltransferase inhibitors, primary screen, biochemical, AlphaScreen, single concentration, set 2. Histone-lysine N-methyltransferase NSD2 (Homo sapiens), O96028. AID 743445, 2014. inhibition, % at 12.5 µM. NSD2 peptide methylation, 120 min. actives 0.54% (n = 310,000); in the data active = inhibition above about 50%
ALR inh: inhibitors of human ALR sulfhydryl oxidase, primary screen, biochemical, H2O2 detection, HRP-luminol luminescence, single point; actives 3.8% (n = 290,000); purified ALR, DTT oxidation; inhibition, % (no concentration beside the values);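 active = mean replicate inhibition above about 79%, with every replicate also reaching it, limit read from the data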
Target sequence (P55789 whole entry, looked up): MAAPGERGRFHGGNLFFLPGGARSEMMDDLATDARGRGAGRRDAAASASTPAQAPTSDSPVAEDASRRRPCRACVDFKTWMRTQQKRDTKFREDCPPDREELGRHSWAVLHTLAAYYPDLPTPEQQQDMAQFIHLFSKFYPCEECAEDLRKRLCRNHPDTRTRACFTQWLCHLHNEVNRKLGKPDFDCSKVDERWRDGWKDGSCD
CFTR F508del cor: F508del CFTR correction, initial screen, CFBE line, single point | CFBE cells, YFP halide quenching; stimulated with forskolin plus potentiator P3; % fluorescence drop versus neutral controls | activity (quench increase), % at 7.58 µM | actives 0.36% (n = 350,000);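 active = mean added fluorescence quench of at least 8% versus neutral control, with both replicates also reaching 8%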;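 also: cells transiently co-express mutant CFTR-F508del with the halide-sensitive YFP; corrector assay measuring rescue of mutant channel to the surface after 24 h compound exposure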
* = called active by the depositor; · = no result given; ! = a repeat was not active; [ ] = another dose, or the depositor's remark. Only some compounds are listed: those with a hit (about 4.1% of all), similar ones and a draw of the others.

SMILES | CASP6 VEID inh | Env fusion inh | PglD inh | NSD2 inh | ALR inh | CFTR F508del cor
C[C@@H]1CN([C@@H](C)CO)S(=O)(=O)c2ccc(-c3cncnc3)cc2O[C@@H]1CN(C)C(=O)C1CCC1 | -1 | 8[16.7 µM] | 2 | · | · | -2
CC(C)C(=O)Nc1nnc(NC(=S)Nc2ccccc2)s1 | -1 | -8 | 3 | 1 | 82* | 7
CCNC(=O)[C@H]1[C@H](CO)[C@H]2Cn3c(ccc(-c4cccc(F)c4)c3=O)[C@H]2N1Cc1nccs1 | 0 | · | -1 | · | · | -1
CCOC(=O)N/N=C/c1ccc(N(CC)CC)cc1O | · | · | · | 5 | 99* | ·
CCN1C(=S)SC(=O)C1=C1C=C(C)N(CCO)C(C)=C1 | · | · | -3 | 4 | 99* | ·
O=Nc1c(O)[nH]c2ccc(F)cc12 | 11 | -29 | · | 2 | -3 | ·
Nc1nc(NCc2ccccc2)nc(NCc2ccccc2)c1[N+](=O)[O-] | · | 10 | 3 | 0 | 1 | ·
Cc1ccc(S(=O)(=O)Nc2ccc3c(c2)C(=O)N([C@H](C)CO)C[C@H](C)[C@H](CN(C)C(=O)Nc2ccccc2)O3)cc1 | · | · | · | · | · | 0
CCS(=O)(=O)N[C@H]1CC[C@H](CC(=O)N2CCCCC2)O[C@H]1CO | 28 | -14[16.7 µM] | 3 | · | · | 0
CCN(CC)c1ccc(/C=N/NC(=O)c2cccc(S(=O)(=O)N3CCOCC3)c2)c(O)c1 | 5 | 15 | -1 | 2 | · | 3
Cc1ccc(NC(=O)CSc2nc(N)cc(=O)[nH]2)cc1Cl | 0 | -5 | · | -7 | 95* | -1
c1csc(-c2nc3ccccn3c2NC2CCCCC2)c1 | 5 | 4 | · | -3 | 94* | 1
COC(=O)C1(C(=O)OC)C[C@H](/C=C/c2ccccc2)N(Cc2ccccc2OC)[C@@H]1c1ccc(F)cc1 | -5 | 27 | · | · | · | 2
CCC(C)Sc1cc(-c2nc3cc(C)ccn3c2NC2CCCCC2)ccc1OC (stereo unspecified) | -5 | 7 | -4 | · | · | 5
C[C@@H]1CN([C@@H](C)CO)C(=O)c2cccc(NS(=O)(=O)c3ccc(F)cc3)c2O[C@@H]1CN(C)Cc1ccc(Oc2ccccc2)cc1 | · | -4[16.7 µM] | · | · | · | -1
Oc1c(Cl)cc(Cl)cc1CNc1ccccn1 | 1 | 7 | -1 | -4 | · | 3
CCN1C(=O)/C(=C/C=C2/Sc3ccccc3N2CCO)SC1=S | · | -5 | -4 | 1 | 67 | 1
COc1ccc(-c2ccc3c(c2)[C@H]2[C@H](CCN2S(=O)(=O)c2ccc(OC)cc2)[C@H](CO)N3)cc1 | · | · | 3 | · | · | 3
CCC(C)Sc1cc(-c2nc3ccccn3c2NC2CCCCC2)ccc1OC (stereo unspecified) | 0 | 59*! | -10 | 3 | · | 0
C[C@H](CO)N1C[C@H](C)[C@@H](CN(C)Cc2cncnc2)Oc2cc(/C=C/c3ccccc3)ccc2S1(=O)=O | -2 | 36[16.7 µM] | -2 | · | · | -1
C=CCn1c(-c2cc(OC)cc(OC)c2)n[nH]c1=S | · | · | -3 | 0 | 96* | ·
c1ccc(Nc2ccnc(Nc3ccccc3)n2)cc1 | -4 | -53 | -19 | -2 | 96* | -1
Cc1cc2c(N=O)c(NO)ccc2[nH]1 | · | · | -1 | 8 | 79* | ·
Cc1cc2nc(-c3ccc(SCc4ccc(C(=O)O)cc4)nc3)[nH]c2cc1C | 4 | -69 | · | -3 | 99* | 1
Cc1ccc(NC(=O)CSc2nc(N)c(-c3ccccc3)c(=O)[nH]2)cc1Cl | 0 | 6 | · | -2 | 98* | 0
SMILES | CASP6 VEID inh | Env fusion inh | PglD inh | NSD2 inh | ALR inh | CFTR F508del cor
Nc1cc(=O)[nH]c(SCC(=O)Nc2cccc(Cl)c2)n1 | · | -127 | -1 | 1 | 21 | ·
COc1ccc(S(=O)(=O)N(C)C[C@H]2Oc3ccc(NS(=O)(=O)c4ccc(C)cc4)cc3C(=O)N([C@@H](C)CO)C[C@H]2C)cc1 | 2 | · | · | · | · | 2
COc1ccc(S(=O)(=O)N(C)C[C@H]2Oc3c(NS(=O)(=O)c4cccs4)cccc3C(=O)N([C@@H](C)CO)C[C@@H]2C)cc1 | 2 | · | · | · | · | -2
CCN(CC)c1ccc(/C=N/Nc2ccc(C)cc2)c(O)c1 | 0 | 8 | · | 6 | 45 | 0
CCCNC(=O)[C@@H]1[C@@H](CO)[C@@H]2Cn3c(ccc(-c4ccccc4OC)c3=O)[C@@H]2N1CC | 1 | · | -2 | · | · | -1
COC(=O)C1(C(=O)OC)C[C@H](c2ccc(OC)cc2)N(Cc2ccccc2OC)[C@@H]1c1ccccc1 | -1 | 85* | · | · | · | -2
CN(C)c1ccc(CNS(=O)(=O)c2csc(C(N)=O)c2)cc1 | 0 | -12 | -5 | 2 | 93* | -2
Oc1c(Cl)cc(Cl)cc1CNc1nc2ccccc2[nH]1 | 2 | -32 | -2 | 0 | 99* | -5
CN1C(=O)c2cc(NC(=O)c3cccs3)ccc2OC[C@@H]2O[C@@H](CC(=O)O)CC[C@H]21 | 1 | · | 2 | · | · | -3
C/C=C/c1ccc2c(c1)O[C@@H](CN(C)S(=O)(=O)c1ccc(F)cc1)[C@@H](C)CN([C@@H](C)CO)S2(=O)=O | 0 | · | 4 | · | · | 2
CC(C)(COC(=O)C(c1ccccc1)c1ccccc1)CN1CCOCC1 | 6 | 80* | · | -8 | · | 4
Cc1cccc(N2CCN(C(=O)c3ccc(NS(=O)(=O)c4ccc5[nH]c(=O)[nH]c5c4)cc3)CC2)c1C | 2 | 5 | -2 | 7 | -1 | -7
O=C(c1ccc(NS(=O)(=O)c2ccc3[nH]c(=O)[nH]c3c2)cc1)N1CCN(c2ccccc2O)CC1 | 6 | -8 | -6 | 1 | 98* | -3
C=CCn1c(-c2cc(-c3ccc(C)cc3)nc3ccccc23)n[nH]c1=S | 4 | 8 | · | 6 | 94* | 3
C=CCn1c(-c2cccc(OCC)c2)n[nH]c1=S | -6 | -21 | -14 | -1 | 48 | 1
CCN(CC)c1ccc(/C=N/NC(=O)c2c(Cl)cnn2C)c(O)c1 | · | 23 | · | 1 | 99* | ·
CCCc1nnc(NC(=S)Nc2ccccc2)s1 | 1 | -41 | · | 1 | 0 | 5
O=C(C[C@@H]1CC[C@@H](NC(=O)CN2CCOCC2)[C@H](CO)O1)NCCc1ccccc1 | -2 | 8[16.7 µM] | 3 | · | · | -1
CCOc1ccc(-c2nc(CCl)cs2)cc1OC | -1 | -11 | -4 | 47 | 99* | 1
CCOc1ccc(C(=O)NCC(=O)N2CCN(Cc3ccccc3)CC2)cc1 | -4 | · | 0 | -3 | -6 | 10.0*
Cc1ccn2c(NC3CCCC3)c(-c3cccs3)nc2c1 | 2 | -2 | · | -12 | 64 | 1
Nc1nc(Nc2ccccc2)nc(NCc2ccccc2)c1[N+](=O)[O-] | 8 | 8 | · | -5 | 86* | -2
O=c1c2ccccc2oc2ccccc12 | -2 | · | 0 | · | · | 2
